# Values without a mark were called inactive. Inconclusive results are not listed. Where a call stands in place of a potency, no number is given. Active and inactive are the calls of the source. Calls come from the whole dose curve; as a rule, active = well fitted curve in the direction sought with a large enough effect; inconclusive = small, poorly fitted or top-dose-only effect, or another doubt; inactive = no such curve, though single readings can be large; an effect the other way counts as inactive or inconclusive.
# Key:
# [1] = molecular target: Glutathione peroxidase 1 (Homo sapiens) (UniProt P07203); assay: Primary qHTS Assay for Inhibitors of Recombinant Selenoprotein Glutathione Peroxidase 1 (GPX1) (AID 1845191); note: nearly all actives have a fitted effect of over 65% in size
# Chain of Glutathione peroxidase 1 (Homo sapiens) (P07203 whole entry, looked up): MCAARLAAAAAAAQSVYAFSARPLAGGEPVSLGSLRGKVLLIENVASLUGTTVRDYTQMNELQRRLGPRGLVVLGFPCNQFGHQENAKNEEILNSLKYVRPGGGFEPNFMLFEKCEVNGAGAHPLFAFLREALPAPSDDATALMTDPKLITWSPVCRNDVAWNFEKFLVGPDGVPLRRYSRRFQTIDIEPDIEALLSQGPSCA
# Outline: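 GR-coupled assay: compounds preincubated 30 min at room temperature with GPX1, then reaction started with CHP; final 10 nM GPX1, 1 mM GSH, 0.5 mM CHP, 0.5 mM NADPH, 100 nM GR, 0.01% BSA, pH 7.5 Tris buffer. NADPH fluorescence (340/450 nm) read at 0 and 15 min.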
# [2] = molecular target: Phospholipid hydroperoxide glutathione peroxidase GPX4 (Homo sapiens) (UniProt P36969); assay: Primary qHTS Assay for Inhibitors of Recombinant Selenoprotein Glutathione Peroxidase 4 (GPX4) (AID 1845192); note: nearly all actives have a fitted effect of over 65% in size; note: potency is the fitted concentration of half-maximal effect
# Chain of Phospholipid hydroperoxide glutathione peroxidase GPX4 (Homo sapiens) (P36969 whole entry, looked up): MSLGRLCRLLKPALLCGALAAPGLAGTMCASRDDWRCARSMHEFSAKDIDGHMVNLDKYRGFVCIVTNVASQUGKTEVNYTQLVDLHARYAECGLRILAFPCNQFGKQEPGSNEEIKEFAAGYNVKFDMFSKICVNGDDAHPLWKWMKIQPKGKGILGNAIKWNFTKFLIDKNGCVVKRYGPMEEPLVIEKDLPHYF
# Outline: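 GR-coupled assay: recombinant GPX4 preincubated 30 min with compound at room temperature; final 200 nM GPX4, 1 mM GSH, 0.5 mM cumene hydroperoxide, 0.5 mM NADPH, 100 nM GR, 0.01% BSA, pH 7.5 Tris. NADPH fluorescence (340/450 nm) read at 0 and 15 min.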
# [3] = molecular target: Luciferin 4-monooxygenase (Photinus pyralis) (UniProt P08659); assay: Primary firefly luciferase (FLuc) qHTS assay for identification of artifact compounds. (AID 1845220); note: nearly all actives have a fitted effect of over 60% in size
# Outline: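 Titrated compounds were incubated 15 min at RT, protected from light, with luciferin and ATP at 10 uM; reaction started with 10 nM FLuc, luminescence imaged at 5 min, and concentration-response fitted by Hill equation.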
# [4] = Primary fluorescence-based thiol-reactive (MSTI) qHTS assay for identification of artifact compounds. (AID 1845221);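 note: series mostly up to about 54 µM; thiol-reactive compounds lower the probe fluorescence signal; nearly all actives have a fitted effect of over 65% in size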
# Outline: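 Compounds were incubated 1 h at room temperature in the dark with the MSTI probe (4 uM) in PBS pH 7.4, 2% DMSO. Signals were normalized between Acetyl-MSTI and MSTI.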
# [5] = system: Nanoluciferase (engineered Oplophorus gracilirostris luciferase); assay: Primary Nanoluciferase (NLuc) qHTS assay for identification of artifact compounds. (AID 1845222);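 note: NLuc secreted into diluted conditioned medium of S16 cells; series mostly up to about 54 µM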
# Outline: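 qHTS format, against NLuc in S16 cell-conditioned medium. Nano-Glo substrate 1:100 was added after 15 min at room temperature. Luminescence was taken after a further 5 min.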
compound,measurement,setting,value
CCOc1ccc2c3c1O[C@H]1[C@@H](O)C=C[C@H]4[C@@H](C2)N(C)CC[C@@]341,Potency,[1],inactive
same,Potency,[2],inactive
CCCCCCC(=O)O[C@H]1CC[C@H]2[C@@H]3CC[C@H]4CC(=O)C=C(C)[C@]4(C)[C@H]3CC[C@]12C,Potency,[1],inactive
C[C@]12CC[C@H](OS(=O)(=O)O)CC1=CC[C@@H]1[C@@H]2CC[C@]2(C)C(=O)CC[C@@H]12,Potency,[1],inactive
O=C(OCCN1CCCCC1)C(O)(c1ccccc1)c1ccccc1,Potency,[1],inactive
same,Potency,[2],inactive
CCCCNCC(O)c1ccc(O)cc1 (configuration not stated),Potency,[1],inactive
same,Potency,[2],inactive
COC([CH2][Hg])CNC(=O)c1ccccc1OCC(=O)O (configuration not stated),Potency,[1],inactive
NC(=O)c1cc(N2CC2)c([N+](=O)[O-])cc1[N+](=O)[O-],Potency,[1],inactive
same,Potency,[2],inactive
ClC1C(Cl)C(Cl)C(Cl)C(Cl)C1Cl (configuration not stated),Potency,[1],inactive
same,Potency,[2],inactive
COc1ccc2c(c1)/C(=C/c1cnc[nH]1)C(=O)N2,Potency,[1],inactive
C[C@]12CCC(=O)C=C1C=C[C@@H]1[C@@H]2CC[C@@]2(C)[C@H]1CC[C@@]2(O)CCC(=O)O,Potency,[1],inactive
CC1CCC(C(C)C)C(OC(=O)c2ccccc2N)C1 (configuration not stated),Potency,[1],inactive
same,Potency,[2],inactive
CCC1(C)CC(=O)NC(=O)C1,Potency,[1],inactive
same,Potency,[2],inactive
Cc1sc2ccccc2c1CC1=NCCN1,Potency,[1],inactive
same,Potency,[2],inactive
CCOC(=O)c1ccccc1C(=O)OCC,Potency,[1],inactive
same,Potency,[2],inactive
CCCCC[C@@H](O)C1C(=O)OC(C)[C@H](O)/C=C/C=C/C=C/C=C/C=C(\C)C(O)C(O)C(O)C[C@H](O)C[C@H](O)C[C@H](O)C[C@H](O)C[C@@H]1O (some centres not stated),Potency,[1],inactive
CCCCCCCCCC(=O)O[C@H]1CC[C@H]2[C@@H]3CCC4=CC(=O)CC[C@]4(C)[C@H]3CC[C@]12C,Potency,[1],inactive
NCC(O)c1cccc(O)c1 (configuration not stated),Potency,[1],inactive
same,Potency,[2],inactive
Oc1ccc2c3c1O[C@H]1c4oc5ccccc5c4C[C@@]4(O)C(C2)N(CC2CC2)CCC314 (some centres not stated),Potency,[1],inactive
same,Potency,[2],inactive
CC(=O)O[C@H]1CC[C@H]2[C@@H]3CCC4=CC(=O)CCC4=C3C=C[C@]12C,Potency,[1],inactive
same,Potency,[2],22.4 µM (active)
C[C@@H](CO)NC(=O)[C@@H]1C=C2c3cccc4[nH]cc(c34)C[C@H]2N(C)C1,Potency,[1],inactive
C/C(O)=C(\C#N)C(=O)Nc1cc(Br)ccc1Br,Potency,[1],inactive
same,Potency,[2],inactive
CC(C)(O)[C@@H]1[C@H]2OC(=O)[C@@H]1[C@]1(O)C[C@H]3O[C@]34C(=O)O[C@H]2[C@]14C,Potency,[1],inactive
Oc1ccc2c3c1O[C@H]1[C@@H](O)CC[C@@]4(O)[C@@H](C2)N(CC2CCC2)CC[C@]314,Potency,[1],inactive
CC(N)Cc1ccc(O)cc1 (configuration not stated),Potency,[1],inactive
same,Potency,[2],inactive
COc1ccc2c(c1O)-c1cccc3c1[C@@H](C2)N(C)CC3,Potency,[1],inactive
same,Potency,[2],inactive
CCCC(=O)OC(C(Cl)(Cl)Cl)P(=O)(OC)OC (configuration not stated),Potency,[1],inactive
same,Potency,[2],inactive
Cn1sc(Cl)cc1=O,Potency,[1],inactive
same,Potency,[2],inactive
N#CCCN,Potency,[1],inactive
same,Potency,[2],inactive
C/C(=C\c1csc(C)n1)[C@@H]1C[C@@H]2O[C@]2(C)CCC[C@H](C)[C@H](O)[C@@H](C)C(=O)C(C)(C)[C@@H](O)CC(=O)O1,Potency,[1],inactive
same,Potency,[2],inactive
CNc1ccc2oc(C[C@H]3O[C@@]4(CC[C@H]3C)O[C@H]([C@H](C)C(=O)c3ccc[nH]3)[C@H](C)C[C@H]4C)nc2c1C(=O)O,Potency,[1],inactive
same,Potency,[2],inactive
CCN(CC)C(=O)N[C@H]1C[C@@H]2c3cccc4[nH]cc(c34)C[C@H]2N(C)C1,Potency,[1],inactive
same,Potency,[2],inactive
Ic1ccccc1CNC1C2CCN(CC2)C1C(c1ccccc1)c1ccccc1 (configuration not stated),Potency,[1],inactive
same,Potency,[2],inactive
CC(C)CCON=O,Potency,[1],inactive
same,Potency,[2],inactive
CCC1(CC)C(=O)NC(=O)N(C)C1=O,Potency,[1],inactive
same,Potency,[2],inactive
CC[C@H]1CN2CC[C@H]1C[C@H]2[C@H](O)c1ccnc2ccc(OC)cc12,Potency,[1],inactive
same,Potency,[2],inactive
same,Potency,[3],inactive
same,Potency,[4],inactive
same,outcome,[5],inactive
C[C@]12CC[C@H]3[C@@H](CCC4=C(O)C(=O)CC[C@@H]43)[C@@H]1CC[C@@H]2OC(=O)CCC1CCCC1,Potency,[1],inactive
same,Potency,[2],14.1 µM (active)
O=C(C[C@@H]1NCCC[C@H]1O)Cn1cnc2cc(Br)c(Cl)cc2c1=O,Potency,[1],inactive
same,Potency,[2],17.8 µM (active)
C[C@]12CC[C@H]3[C@@H](CC[C@@]45O[C@@H]4C(O)=C(C#N)C[C@]35C)[C@@H]1CC[C@@H]2O,Potency,[1],inactive
same,Potency,[2],inactive
NNC(N)=O,Potency,[1],inactive
same,Potency,[2],inactive
Cc1cccc(NC(=O)N[C@@H]2N=C(c3ccccc3)c3ccccc3N(C)C2=O)c1,Potency,[1],inactive
same,Potency,[2],inactive
same,Potency,[3],inactive
same,Potency,[4],inactive
COC1CC(O[C@H]2CC[C@@]3(C)C(=CCC4C3C(O)[C@@H](O)[C@]3(C)[C@@H](C(C)=O)CC[C@]43O)C2)OC(C)C1OC1CC(OC)C(OC2OC(C)C(O)C(O)C2O)C(C)O1 (some centres not stated),Potency,[1],inactive
same,Potency,[2],inactive
same,outcome,[3],inactive [at 11.6 µM]
same,"activity change, negative = thiol reactive",[4],105% [at 11.5 µM]
same,"activity, negative = inhibition",[5],4.68% [at 11.6 µM]
CCC(C)(OC(C)=O)C(=O)O[C@H]1[C@H](OC(C)=O)C[C@@H]2[C@@](C)([C@@H]3C[C@H]4C=CO[C@H]4O3)[C@H](C)C[C@H](OC(C)=O)[C@@]2(COC(C)=O)[C@@]12CO2 (some centres not stated),Potency,[1],inactive
same,Potency,[2],inactive
same,Potency,[3],inactive
same,Potency,[4],inactive
same,outcome,[5],inactive
CN1[C@H]2CC[C@@H]1[C@@H](C(=O)O)[C@@H](OC(=O)c1ccccc1)C2,Potency,[1],inactive
same,Potency,[2],inactive

# From PubChem BioAssay (NCATS)
